Legend:
Experiment in all cases: normalised indicator fluorescence (fraction of RNA + indicator signal without compound); higher = less displacement of indicator (weaker competition)
Conditions in all cases: compound concentration: 5 uM, 30 min
[1] = tested on: hsa-mir-191 loop
In short: (§1)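 In 96-well plates, RNA was combined with a TO-PRO-1 or TO-PRO-3 indicator in 20 mM phosphate pH 7.0 containing 20 mM NaCl and 80 mM KCl. Each compound was added as 0.25 μL of a 1 mM DMSO stock, giving about 5 uM final, and fluorescence was read on an Infinite 200 PRO after 30 min (excitation 485 or 620 nm). Values are the blank-corrected indicator fluorescence (buffer plus indicator subtracted) divided by the signal of RNA plus indicator without compound, averaged over two independent experiments.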

[2] = tested on: hsa-mir-21 loop
In short: as §1

[3] = tested on: hsa-mir-221 loop
In short: as §1

[4] = tested on: hsa-mir-374a loop
In short: as §1

[5] = tested on: hsa-mir-6850 loop
In short: as §1

[6] = indicator: TO-PRO-1 0.1 uM, RNA concentration: 0.1 uM
[7] = indicator: TO-PRO-3 0.5 uM, RNA concentration: 0.5 uM

SMILES	normalised indicator fluorescence [1, 6]	normalised indicator fluorescence [1, 7]	normalised indicator fluorescence [2, 6]	normalised indicator fluorescence [2, 7]	normalised indicator fluorescence [3, 6]	normalised indicator fluorescence [3, 7]	normalised indicator fluorescence [4, 6]	normalised indicator fluorescence [4, 7]	normalised indicator fluorescence [5, 6]	normalised indicator fluorescence [5, 7]
COC1=C2C[C@@H](C)C[C@H](OC)[C@H](O)[C@@H](C)/C=C(\C)[C@H](OC(N)=O)[C@@H](OC)/C=C\C=C(/C)C(=O)NC(=CC1=O)C2=O [Geldanamycin]	1.09	1.08	1.04	1.05	1.04	1.09	1.11	1.31	1.09	1.02
CCOc1cc(C(=O)N2CCC(N3CCN(C)CC3)CC2)ccc1Nc1ncc2c(n1)N(C1CCCC1)c1ccccc1C(=O)N2C	1.09	1.04	0.946	1.01	1.03	1.01	1.07	1.1	0.938	1
O=c1cc(-c2ccc(O)cc2)oc2cc(O)cc(O)c12 [Apigenin]	1.03	1.05	0.934	1	1.04	1.03	1.05	1.22	0.954	1.06
O=C(NC(Cc1cc(=O)[nH]c2ccccc12)C(=O)O)c1ccc(Cl)cc1 (stereo not given) [Rebamipide]	1.07	1.14	0.99	1.03	1.08	1.04	1.1	1.13	1.19	1.03
C[C@@H]1O[C@@H](O[C@H]2[C@H](Oc3cc(O)c4c(c3)O[C@H](c3ccc(O)cc3)CC4=O)O[C@H](CO)[C@@H](O)[C@@H]2O)[C@H](O)[C@H](O)[C@H]1O [Naringin]	0.96	1.09	0.933	1.08	1.06	1.04	1.14	1.21	0.897	1.09
NNC(=O)c1ccncc1 [Isoniazid]	1.01	1.06	0.967	1.07	0.976	1.01	1.01	1.07	0.921	1.09
COc1ccc([C@@H]2OC[C@H]3[C@@H]2CO[C@@H]3c2ccc(O[C@@H]3O[C@H](CO)[C@@H](O)[C@H](O)[C@H]3O)c(OC)c2)cc1OC [Forsythin]	1.06	1.04	0.926	0.988	0.939	1.04	1.09	1.09	0.927	1.07
Cc1c(C)c2c(c(C)c1O)CC[C@@](C)(CCC[C@H](C)CCC[C@H](C)CCCC(C)C)O2 [Vitamin E]	1.08	1.06	0.956	1.01	1.02	1.07	1.05	1.06	0.907	1.03
CO[C@H]1/C=C/O[C@@]2(C)Oc3c(C)c(O)c4c(c3C2=O)C2=NC3(CCN(CC(C)C)CC3)NC2=C(NC(=O)/C(C)=C\C=C\[C@H](C)[C@H](O)[C@@H](C)[C@@H](O)[C@@H](C)[C@H](OC(C)=O)[C@@H]1C)C4=O [Rifabutin]	1.04	1.01	1.03	0.969	0.997	1.01	1.34	1.04	0.991	1.07
CN1CCN(c2nc(C3=C(c4c[nH]c5ccccc45)C(=O)NC3=O)c3ccccc3n2)CC1 [Sotrastaurin]	0.995	1.01	1.13	1.04	1.03	0.999	1.19	1.3	0.954	0.996
Oc1ccc(OCc2ccccc2)cc1 [Monobenzone]	0.997	1.15	0.955	1.11	1.03	1.17	1.27	1.27	0.909	1.06
O=c1ccc2ccc(O)cc2o1 [7-Hydroxycoumarin]	1.06	1.06	1.05	0.997	1.11	1.01	1.07	1.15	0.986	1.05
COc1nccnc1NS(=O)(=O)c1ccc(NC(=O)/C=C/c2ccc([N+](=O)[O-])s2)cc1 [Necrosulfonamide]	1.12	1.02	0.985	1.08	1.01	1.08	1.05	1.18	0.886	1
CCc1oc2ccccc2c1C(=O)c1cc(Br)c(O)c(Br)c1 [Benzbromarone]	0.976	1.01	0.927	1.05	1	1.09	1.16	1.34	0.95	1.04
COC(=O)c1ccc([C@H]2c3[nH]c4ccccc4c3C[C@H](C(=O)OC)N2C(=O)CCl)cc1	1.05	1	0.974	1.02	0.997	1.09	1.01	1.39	1.09	1.03
CC1(C)C=Cc2c(ccc3c2OC[C@@H](c2ccc(O)cc2O)C3)O1 [Glabridin]	1.07	1.05	1.05	1.03	1.04	1	1.13	1.2	0.981	1.01
Nc1ncnc2c1ncn2[C@@H]1O[C@H](CO)[C@@H](O)[C@@H]1O [Vidarabine]	1.03	1.07	1.03	1.04	1.03	1.04	1.16	1.15	1	1.06
CC(C)c1cc(-c2n[nH]c(=O)n2-c2ccc3c(ccn3C)c2)c(O)cc1O [Ganetespib]	1.04	1.03	1	1.04	1.03	1.08	1.07	1.14	0.915	1

SMILES	normalised indicator fluorescence [1, 6]	normalised indicator fluorescence [1, 7]	normalised indicator fluorescence [2, 6]	normalised indicator fluorescence [2, 7]	normalised indicator fluorescence [3, 6]	normalised indicator fluorescence [3, 7]	normalised indicator fluorescence [4, 6]	normalised indicator fluorescence [4, 7]	normalised indicator fluorescence [5, 6]	normalised indicator fluorescence [5, 7]
C[C@H]1Oc2cc(cnc2N)-c2c(nn(C)c2C#N)CN(C)C(=O)c2ccc(F)cc21 [Lorlatinib]	0.997	1.03	1.05	1.03	0.999	1.02	1.08	1.26	1.14	1.05
O=CN1CC/C(=C/c2ccc3c(c2)OCO3)C1=O	1.04	1.04	0.922	1.01	1.03	0.986	1.1	1.08	1	1.03
O=C(O)C(O)Cc1ccc(O)c(O)c1 (stereo not given) [Sodium Danshensu]	0.941	1.02	0.888	1.05	0.976	1.05	1.07	0.994	0.964	1.08
CN(NC(=O)CC(=O)NN(C)C(=S)c1ccccc1)C(=S)c1ccccc1 [Elesclomol]	1.05	1.03	1.06	1.03	1.04	0.964	1.09	1.18	1.02	1.02
COC1=C(OC)C(=O)C(CCCCCCCCCCO)=C(C)C1=O [Idebenone]	1.04	1.05	0.937	1.04	1.02	1.04	1.04	1.03	0.917	1.02
COc1ccc(C2CC(=O)c3c(O)cc(OC4OC(COC5OC(C)C(O)C(O)C5O)C(O)C(O)C4O)cc3O2)cc1OC (stereo not given) [Methyl hesperidin]	0.968	1.08	0.942	0.97	1.05	1.03	1.14	1.14	0.967	1.07
C[C@@H]1O[C@@H](O[C@@H]2[C@@H](O)[C@H](OCCc3ccc(O)c(O)c3)O[C@H](CO)[C@H]2OC(=O)/C=C/c2ccc(O)c(O)c2)[C@H](O)[C@H](O)[C@H]1O [Verbascoside]	1.1	1.02	1.13	1.01	1.07	0.949	1.46	1.14	1.02	1.02
O=C(Nc1ccc2[nH]nc(-c3ccncc3)c2c1)[C@@H]1CCN(CC(=O)N2CCN(c3ccc(-c4ncccn4)cc3)CC2)C1	1.05	1.02	1.02	1	1.04	1	1.09	1.16	0.931	0.89
Oc1cc(O)c2c(c1)O[C@H](c1ccc(O)c(O)c1)[C@@H](O)C2 [Cianidanol]	1.01	1.07	0.93	1.06	1.16	1.07	1.26	1.17	1	1.07
COc1ccc(O)cc1 [4-Methoxyphenol]	0.962	1.17	0.99	1.05	1.08	1.04	1.19	1.14	0.977	1.11
O=C(O)/C=C/c1ccc(Cn2ccnc2)cc1 [Ozagrel]	0.962	1.05	0.996	1.03	1.07	1.05	1.12	1.19	0.929	1.03
NC(=O)c1ccc(N(C(N)=O)c2c(F)cccc2F)nc1-c1ccc(F)cc1F	0.984	1.01	0.905	1.02	1.06	0.999	1.15	1.19	0.94	1.03
O=c1ncn2nc(Sc3ccc(F)cc3F)ccc2c1-c1c(Cl)cccc1Cl [Neflamapimod]	1.04	1.05	0.973	1.04	1.03	1.22	1.07	1.3	0.955	1.02
N#CC(c1ccnc(OCc2ccc(CN3CCOCC3)cc2)n1)c1nc2ccccc2s1 (stereo not given)	1.03	0.659	1.14	0.839	1.37	0.837	1.26	0.694	0.827	0.505
CC1=C[C@]2(O)O[C@@]3(CC2=C(C)C)[C@@H](C)CC[C@@H]13 [Curcumenol]	1	1.02	1.06	1.04	1.01	1.31	1.08	1.33	1.02	0.985
Cc1c(C)c2c(c(C)c1O)CCC(C)(C(=O)O)O2 (stereo not given) [Trolox]	1.03	1.05	1.02	0.957	1.05	1.12	1.11	1.22	1.02	1.07
O=C1CCc2ccccc2C1 [Beta-Tetralone]	1.04	1.06	1.05	1.04	1.04	1.06	1.07	1.02	0.996	1.08
NC(=O)c1ccccc1Nc1ccnc(Nc2cccc(O)c2)n1	0.949	1.02	0.974	1.02	0.967	0.979	1.12	1.2	0.993	1.04
